Screens from PubChem BioAssay.
Shown are actives, neighbours in structure and some others; about 19% of the full set was active somewhere.
HT1080 IDH1KD tx: HT-1080 IDH1 knockdown cell toxicity (counter line). HT-1080 IDH1 knockdown viability, ATP luminescence, 48 h. Potency, µM (top dose mostly 46.1 µM), for the others: top-dose activity, negative = toxicity, hits mostly cytotoxic. hit rate 2% among 360,000. AID 686971;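 also: potency is read from the fitted curve at half-maximal effect; 0% = DMSO wells and -100% = cell-free medium wells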
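IDH1KD HT-1080 cells, 750/well, RPMI + 5% FBS; compound pinned after 2 h settling; 48 h, 37 °C; CellTiter-Glo luminescence; % activity normalised to DMSO and no-cell wells; curves fitted, classed by r2 and efficacy.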
DT40 TDP1 CPT: DT40-hTDP1 cell growth loss with CPT; chicken DT40 Tdp1-/-;hTDP1 cells + 20 nM CPT, ATP luminescence, 48 h; Potency, µM (highest dose often 46.2 µM), for the others: at the top dose activity change, negative = growth inhibition, actives largely listed as inhibitors; hit rate 12% among 420,000; AID 686979; also: potency is read from the fitted curve at half-maximal effect; nearly all actives have a fitted effect of over 55% in size
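Chicken DT40 Tdp1-/- cells complemented with human TDP1, 400 cells/well, exposed to compounds plus 20 nM camptothecin for at least 48 h at 37 C; viability read as ATP content by CellTiter-Glo luminescence.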
IL-1B inflam inh: blocks inflammasome-driven IL-1 beta release; THP-1 LPS/ATP IL-1B secretion, AlphaLISA, 16 h; stronger effect = lower value; activity change, % at 57.5 µM; hit rate 4.7% among 360,000; AID 743279; in the data active = activity change below about -50%; inconclusive = mostly about -30% to -49%
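Secreted IL-1B measured by AlphaLISA bead assay after 16 h compound exposure of THP-1 cells; compounds (final up to 57.5 uM) added 1 h before LPS (250 ng/mL) and ATP (1.25 mM) stimulation; lower signal means less secretion.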
HT1080-NT tox: kills 2HG-producing HT-1080-NT fibrosarcoma cells | HT-1080-NT fibrosarcoma viability, CellTiter-Glo ATP luminescence, 48 h | Potency, µM (doses to about 46.1 µM), inactives show at the highest dose activity, negative = less viability, actives largely listed as cytotoxic | hit rate 1.6% among 360,000 | AID 686970;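 also: NT is the 2HG producing partner of a matched IDH1 knockdown line; potency is read from the fitted curve at half-maximal effect; 0% = DMSO-treated cells and -100% = media-only wells without cells; nearly all actives have a fitted effect of over 55% in size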
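A 48-hour cytotoxicity screen used HT-1080-NT cells plated 2 hours before compound delivery. ATP-based CellTiter-Glo luminescence measured viability, normalized to DMSO and no-cell controls.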
DT40 TDP1 no CPT: qHTS for Inhibitors of human tyrosyl-DNA phosphodiesterase 1 (TDP1): qHTS in cells in absence of CPT; DT40 Tdp1-/- hTDP1 cells, no CPT, ATP luminescence, 48 h; Potency, µM (highest dose often 46.2 µM), inactives show at the top dose activity change, negative = growth inhibition, most hits filed as inhibitors; hit rate 15% among 420,000; also: potency is read from the fitted curve at half-maximal effect; nearly all actives have a fitted effect of over 55% in size
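Chicken DT40 Tdp1-/- cells complemented with human TDP1, screened without camptothecin (DMSO vehicle only), 400 cells/well. Compounds pin-transferred, cells incubated at 37 °C for at least 48 hr. Growth read as ATP-dependent luminescence (CellTiter-Glo, 30 min at RT).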
* marks the source's active call; other numbers are inactive results; i = inactive; u = inconclusive; x = no result shown; [ ] = another dose, or the depositor's remark. Unless noted, calls follow the shape of the dose curve; as a rule, active = well fitted curve in the direction sought with a large enough effect; inconclusive = small, poorly fitted or top-dose-only effect, or another doubt; inactive = no such curve, though single readings can be large; an effect the other way counts as inactive or inconclusive. Unless noted, % is scaled to controls: 0 for no effect and ±100 for the full control effect.

SMILES	HT1080 IDH1KD tx	DT40 TDP1 CPT	IL-1B inflam inh	HT1080-NT tox	DT40 TDP1 no CPT
CC(C)[C@@H](C(=O)N1CCNCC1)n1cc(CCO)nn1	14%	-10%	-1	14%	-2%
COc1ccc(C(=O)N2CCc3cc(OC)c(OC)cc3C2c2cccc([N+](=O)[O-])c2)cc1OC (centres undefined)	-19%	u	u	-20%	18µM*
COc1ccc(-n2nnnc2-c2ccccc2)cc1	u	3.7µM*	39	5.6µM*	2.9µM*
O=C(CNS(=O)(=O)c1ccccc1)N1CCc2ccccc2C1	0%	0%	-8	1%	6%
CS(=O)(=O)Nc1cccc(-c2cncnc2Nc2ccc(F)cc2)c1	x	11%	x	x	-11%
CCN(CC)c1ccc2cc(-c3nc(-c4ccccc4)no3)c(=O)oc2c1	x	u	x	x	5.8µM*
CCOC(=O)CSc1nc2c(c(=O)[nH]1)C(C)(CC)Cc1ccccc1-2 (centres undefined)	5.8µM*	u	73	u	16µM*
COC(=O)[C@]12CCCCC=C1N(CCC1=CCCCC1)C(=O)[C@H](CC(=O)NCc1cccc(C(F)(F)F)c1)C2	u	u	u	u	23µM*
CC(C)C(=O)Nc1ccc(-c2nnc(-c3ccccc3)o2)cc1	15%	-12%	-4	20%	u
Oc1ccccc1NCC(O)Cn1ccc2ccccc21 (centres undefined)	u	16µM*	u	u	21µM*
COc1cc(/C=N/Nc2ccccn2)cc(OC)c1O	-21%	u	-100*	-11%	u
O=C(CN1C(=O)NC2(CCCC2)C1=O)Nc1nc(-c2ccc(F)cc2)cs1	-15%	-19%	-23	2%	-21%
COc1cccc(N2CCN(C(=O)c3ccc(CS(=O)c4ccc(Cl)cc4)o3)CC2)c1 (centres undefined)	1.8µM*	0.73µM*	24	u	0.92µM*
O=C(C=Cc1ccccc1O)c1ccccc1O	18µM*	u	-97*	23µM*	15µM*
Cc1cnc(-c2nc3ccccc3n2C(C(=O)Nc2c(C)cccc2C)C2CC2)cn1 (centres undefined)	14%	u	15	15%	u
Nc1cccnc1Sc1cccc(Cl)c1	0%	-20%	7	0%	-16%
CCC(C)(C)n1nnnc1CN(Cc1ccc(Cl)cc1)Cc1ccco1	-2%	u	-26	-4%	u
COc1ccc(CNS(=O)(=O)NCc2ccc(C)cc2)cc1OC	-14%	u	22	1%	16µM*
CCCNC(=O)C1(C)CCN(Cc2ccc(-c3ccccc3)o2)C1 (centres undefined)	u	23µM*	-14	u	u
Cc1ccc(S(=O)(=O)N2CCC(=O)N(CCOCc3cccc(C(F)(F)F)c3)CC2)cc1	1%	15µM*	u	-6%	u
CCOc1ccccc1CNC(=O)c1ccc(NC(=O)N2CC(C)Sc3ccccc32)cc1 (centres undefined)	x	13µM*	x	x	7.3µM*
COc1cc(/C=N/N(c2ccccc2)c2ccccc2)ccc1O	16µM*	-10%	u	18µM*	0%
COc1ccc(Cc2c(C(C)(C)C)nc3ccc(C)cn23)c(C)c1	u	15µM*	-14	u	13µM*
CC(C)OCCCNC(=O)COc1ccc2oc3c(c2c1)CCCC3	1%	u	-2	2%	u
CCn1c(C)c(C)c2cc(C(=O)NCCN3CCCCCC3)ccc21	-16%	u	-29	-22%	u
SMILES	HT1080 IDH1KD tx	DT40 TDP1 CPT	IL-1B inflam inh	HT1080-NT tox	DT40 TDP1 no CPT
Cc1ccccc1N1C(N)=NC(N)=NC1(C)C	13%	-2%	-17	9%	u
CCCCCn1c(=NC(=O)c2cccnc2)c(C#N)cc2c(=O)n3cccc(C)c3nc21	0%	u	21	7%	u
O=C(CSc1ccccn1)Nc1ccc2c(c1)C(=O)c1ccccc1C2=O	21µM*	u	0	u	16µM*
COc1ccc(N2CCCC2=O)cc1S(=O)(=O)N1CCOCC1	5%	0%	1	14%	-13%
Cn1ccc2c(N3CCOCC3)cc3c(c21)C1CCC3C1 (centres undefined)	-4%	-28%	-3	8%	u
CC(C)n1nnnc1-c1cc(Cl)cc(Cl)c1	0%	-11%	-4	9%	-11%
O=C1CC(C2CCCO2)C(=O)N1c1ccc(Cl)c(Cl)c1 (centres undefined)	7%	u	-21	5%	6%
COc1ccccc1CNS(=O)(=O)c1cc(-c2cc(C)no2)ccc1C(C)C	-25%	u	-20	-25%	u
COC[C@@H]1CCCN1c1ccc2c(c1)O[C@@H](COCc1ccccc1)CN([C@H](C)c1ccccc1)S2(=O)=O	-2%	u	-20	-18%	23µM*
CCOC(=O)CSc1nnc2n1C(C)(C)Cc1ccccc1-2	2%	8%	-7	0%	-2%
Cc1ccn2c(Cc3ccccc3)c(-c3ccc(Br)cc3)nc2c1	-14%	21µM*	46	-4%	u
CCCC(C)NNC(=O)c1cc2ccccc2[nH]1 (centres undefined)	-5%	0%	-9	-1%[9.24 µM]	-13%
CC1CCCCC1NC(=O)c1cc(Cl)nc2ccccc12 (centres undefined)	0%	-19%	22	0%	u
COc1ccc(CC(=O)N2CCN(c3cccc(Cl)c3)CC2)cc1OC	-3%	u	29	-9%	10µM*
CC(=O)c1ccc(-c2cnc3c(NC=O)cc(-c4cccc(C(=O)N(C)C)c4)cn23)cc1	u	5.2µM*	9	u	7.3µM*
CCOc1ccc(-c2cc(C(=O)NCCCn3ccnc3)c3ccccc3n2)cc1	-8%	u	-5	-5%	u
Nc1cccc2cc(-c3ccccc3)oc12	3%	-3%	-6	-3%	0%
Cc1ccc(C)c(NC(=S)N=Nc2c(O)n(C)c3ccc(S(=O)(=O)N4CCOCC4)cc23)c1	u	4.1µM*	7	-29%	2.9µM*
O=[N+]([O-])c1ccc(N/N=C/C=C/c2ccco2)cc1	3%	u	22	1%	u
C=CCNc1ncnc2c1ncn2[C@H]1CN(Cc2ccc(-c3ccccc3)cc2)C[C@@H](CO)O1	u	16µM*	-12	u	23µM*
CNS(=O)(=O)c1ccc(NC(=O)c2ccoc2C)cc1	0%	-2%	-8	1%	-26%
COc1cc2cc(C(=O)N/N=C/c3ccccc3Cl)[nH]c2cc1OC	-3%	u	-58*	0%	23µM*
CC(C)(C)n1nc2c(c1NC(=O)c1ccc(F)c(F)c1)CS(=O)(=O)C2	1%	1%	i	-6%	16µM*
COc1ccccc1CCNc1ncnc2c1nnn2C	x	-12%	x	x	-28%
